# From the supplement of paper PMC11732987, “Enantioselective OTUD7B fragment discovery through chemoproteomics screening and high-throughput optimisation” (Communications Chemistry, 2025)
# Values without a mark were called inactive.
# Assays:
# Assay in all cases: log2 ratio of Biotin-Ahx-Ub-VS probe labelling (fragment/DMSO); higher = less target engagement (more negative = stronger competition), active = hit call of the paper (q ≤ 0.05, log2 ratio ≤ -1)
# Details in all cases: compound concentration: 200 uM; treatment time: 3 h
# ALG13 = target: T1, ALG13 (UniProt Q9NP73)
# T1 sequence (whole entry): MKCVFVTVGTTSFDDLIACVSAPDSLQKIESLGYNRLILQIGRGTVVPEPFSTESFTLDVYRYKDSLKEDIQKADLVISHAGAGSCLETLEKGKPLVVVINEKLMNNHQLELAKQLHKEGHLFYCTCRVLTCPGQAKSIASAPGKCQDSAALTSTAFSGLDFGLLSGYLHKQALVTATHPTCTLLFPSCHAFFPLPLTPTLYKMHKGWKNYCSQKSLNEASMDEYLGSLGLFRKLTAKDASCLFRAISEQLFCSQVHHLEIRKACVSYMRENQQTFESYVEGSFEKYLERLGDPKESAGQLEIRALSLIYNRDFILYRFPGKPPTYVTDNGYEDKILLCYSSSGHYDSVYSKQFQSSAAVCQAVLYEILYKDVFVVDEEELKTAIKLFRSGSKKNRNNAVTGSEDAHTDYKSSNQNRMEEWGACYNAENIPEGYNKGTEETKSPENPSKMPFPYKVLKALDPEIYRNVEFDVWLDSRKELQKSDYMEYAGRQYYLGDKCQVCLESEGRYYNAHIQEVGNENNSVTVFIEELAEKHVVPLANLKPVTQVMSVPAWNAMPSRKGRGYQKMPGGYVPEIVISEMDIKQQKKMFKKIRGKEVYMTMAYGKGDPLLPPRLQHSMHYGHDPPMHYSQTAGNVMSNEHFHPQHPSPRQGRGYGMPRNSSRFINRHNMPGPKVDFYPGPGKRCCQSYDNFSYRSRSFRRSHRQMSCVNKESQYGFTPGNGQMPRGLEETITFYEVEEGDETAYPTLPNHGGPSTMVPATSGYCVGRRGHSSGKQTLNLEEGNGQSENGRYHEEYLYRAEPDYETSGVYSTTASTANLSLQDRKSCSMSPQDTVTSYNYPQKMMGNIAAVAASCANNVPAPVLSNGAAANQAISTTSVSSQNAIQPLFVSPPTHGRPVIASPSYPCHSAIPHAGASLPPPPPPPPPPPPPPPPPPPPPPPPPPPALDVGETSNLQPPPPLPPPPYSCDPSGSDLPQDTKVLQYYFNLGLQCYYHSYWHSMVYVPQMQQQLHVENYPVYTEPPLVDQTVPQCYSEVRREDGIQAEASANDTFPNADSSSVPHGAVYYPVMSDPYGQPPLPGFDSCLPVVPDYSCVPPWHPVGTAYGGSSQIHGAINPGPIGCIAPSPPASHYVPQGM
# Summary of the method: (§1)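 Labelling with Biotin-Ahx-Ub-VS (0.5 µM final, 1 h) followed a 3 h triplicate treatment of HEK293T lysate (495 µg per sample, Tris/CHAPS/IGEPAL buffer with protease inhibitors) with fragment at 200 µM or vehicle. Labelled DUBs were NeutrAvidin-enriched, digested with LysC and trypsin, and run by diaPASEF LC-MS/MS. The values, average log2 fragment/vehicle ratios by unpaired t-test, come from global-median-normalised Spectronaut label-free quantities. Proteins with ≥2 unique peptides were used.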
# ATXN3 = ATXN3 (UniProt P54252)
# Sequence of ATXN3 (P54252 whole entry): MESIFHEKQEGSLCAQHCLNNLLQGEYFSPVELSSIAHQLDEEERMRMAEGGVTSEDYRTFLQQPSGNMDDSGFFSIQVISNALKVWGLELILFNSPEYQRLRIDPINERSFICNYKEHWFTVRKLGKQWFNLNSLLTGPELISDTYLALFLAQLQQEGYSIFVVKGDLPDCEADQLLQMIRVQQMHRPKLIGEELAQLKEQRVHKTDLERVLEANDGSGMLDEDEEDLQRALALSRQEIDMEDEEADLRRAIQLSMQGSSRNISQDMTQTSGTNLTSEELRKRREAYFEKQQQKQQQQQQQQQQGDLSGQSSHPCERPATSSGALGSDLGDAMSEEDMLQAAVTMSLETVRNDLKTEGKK
# Summary of the method: as §1
# BAP1 = target: T2, BAP1 (UniProt Q92560)
# T2 sequence (whole entry): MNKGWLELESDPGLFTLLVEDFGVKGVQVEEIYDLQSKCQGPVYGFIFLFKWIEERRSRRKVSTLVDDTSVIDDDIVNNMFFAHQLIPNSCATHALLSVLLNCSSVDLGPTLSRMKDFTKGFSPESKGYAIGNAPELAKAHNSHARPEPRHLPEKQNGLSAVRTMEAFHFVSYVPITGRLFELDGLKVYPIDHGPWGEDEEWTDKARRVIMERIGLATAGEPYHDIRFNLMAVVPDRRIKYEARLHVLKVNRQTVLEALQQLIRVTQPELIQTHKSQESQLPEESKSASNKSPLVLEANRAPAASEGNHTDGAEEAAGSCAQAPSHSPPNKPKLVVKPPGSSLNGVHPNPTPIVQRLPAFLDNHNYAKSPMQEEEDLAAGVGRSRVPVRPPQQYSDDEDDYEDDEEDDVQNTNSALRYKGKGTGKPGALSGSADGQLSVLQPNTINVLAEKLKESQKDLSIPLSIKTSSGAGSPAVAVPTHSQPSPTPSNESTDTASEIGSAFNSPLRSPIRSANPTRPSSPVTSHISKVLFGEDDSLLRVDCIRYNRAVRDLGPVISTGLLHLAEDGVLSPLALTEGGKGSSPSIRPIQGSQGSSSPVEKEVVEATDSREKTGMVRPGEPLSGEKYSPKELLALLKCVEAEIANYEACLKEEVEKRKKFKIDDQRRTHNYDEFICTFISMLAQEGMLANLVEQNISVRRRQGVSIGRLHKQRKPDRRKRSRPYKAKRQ
# Summary of the method: as §1
# EIF3F = EIF3F (UniProt O00303)
# Sequence of EIF3F (O00303 whole entry): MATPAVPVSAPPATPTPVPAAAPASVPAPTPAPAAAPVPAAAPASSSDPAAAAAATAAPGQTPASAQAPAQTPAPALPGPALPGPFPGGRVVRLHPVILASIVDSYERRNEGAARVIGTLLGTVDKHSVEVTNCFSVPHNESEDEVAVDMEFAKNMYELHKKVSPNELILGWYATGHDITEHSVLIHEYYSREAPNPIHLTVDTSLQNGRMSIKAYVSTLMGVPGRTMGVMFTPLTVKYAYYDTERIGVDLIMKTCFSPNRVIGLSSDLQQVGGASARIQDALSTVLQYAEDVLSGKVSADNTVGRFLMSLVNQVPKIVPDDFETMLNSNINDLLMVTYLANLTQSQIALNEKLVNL
# Summary of the method: as §1
# EIF3H = EIF3H (UniProt O15372)
# Sequence of EIF3H (O15372 whole entry): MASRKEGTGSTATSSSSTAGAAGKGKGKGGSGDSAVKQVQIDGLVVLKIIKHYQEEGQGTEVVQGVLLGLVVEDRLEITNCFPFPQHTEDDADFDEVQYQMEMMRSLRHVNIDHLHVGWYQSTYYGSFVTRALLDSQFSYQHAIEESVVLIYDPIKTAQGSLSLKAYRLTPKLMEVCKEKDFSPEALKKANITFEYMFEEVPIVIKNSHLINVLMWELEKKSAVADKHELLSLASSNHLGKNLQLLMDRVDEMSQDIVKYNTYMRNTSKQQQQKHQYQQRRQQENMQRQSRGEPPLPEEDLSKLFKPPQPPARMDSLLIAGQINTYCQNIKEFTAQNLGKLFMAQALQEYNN
# Summary of the method: as §1
# FAM105A = target: T3, FAM105A (UniProt Q9NUU6)
# T3 sequence (whole entry): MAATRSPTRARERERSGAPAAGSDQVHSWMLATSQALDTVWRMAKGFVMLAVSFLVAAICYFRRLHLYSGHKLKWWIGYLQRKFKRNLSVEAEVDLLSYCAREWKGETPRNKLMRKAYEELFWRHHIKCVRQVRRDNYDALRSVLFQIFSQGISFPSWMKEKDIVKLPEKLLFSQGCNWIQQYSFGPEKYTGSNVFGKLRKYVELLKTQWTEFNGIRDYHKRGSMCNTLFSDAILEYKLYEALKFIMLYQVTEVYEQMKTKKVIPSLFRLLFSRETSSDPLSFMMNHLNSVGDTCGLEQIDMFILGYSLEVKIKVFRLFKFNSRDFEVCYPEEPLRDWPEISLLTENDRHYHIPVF
# Summary of the method: as §1
# OTUB1 = OTUB1 (UniProt Q96FW1)
# Sequence of OTUB1 (Q96FW1 whole entry): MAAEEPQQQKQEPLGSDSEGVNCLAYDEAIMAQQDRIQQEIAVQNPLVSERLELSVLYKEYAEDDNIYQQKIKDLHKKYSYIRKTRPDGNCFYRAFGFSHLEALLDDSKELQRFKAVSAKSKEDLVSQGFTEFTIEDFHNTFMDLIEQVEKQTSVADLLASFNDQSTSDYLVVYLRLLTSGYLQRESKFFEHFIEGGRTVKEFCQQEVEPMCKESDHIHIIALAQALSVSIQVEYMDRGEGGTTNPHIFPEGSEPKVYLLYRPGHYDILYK
# Summary of the method: as §1
# OTUD4 = target: T4, OTUD4 (UniProt Q01804)
# T4 sequence (whole entry): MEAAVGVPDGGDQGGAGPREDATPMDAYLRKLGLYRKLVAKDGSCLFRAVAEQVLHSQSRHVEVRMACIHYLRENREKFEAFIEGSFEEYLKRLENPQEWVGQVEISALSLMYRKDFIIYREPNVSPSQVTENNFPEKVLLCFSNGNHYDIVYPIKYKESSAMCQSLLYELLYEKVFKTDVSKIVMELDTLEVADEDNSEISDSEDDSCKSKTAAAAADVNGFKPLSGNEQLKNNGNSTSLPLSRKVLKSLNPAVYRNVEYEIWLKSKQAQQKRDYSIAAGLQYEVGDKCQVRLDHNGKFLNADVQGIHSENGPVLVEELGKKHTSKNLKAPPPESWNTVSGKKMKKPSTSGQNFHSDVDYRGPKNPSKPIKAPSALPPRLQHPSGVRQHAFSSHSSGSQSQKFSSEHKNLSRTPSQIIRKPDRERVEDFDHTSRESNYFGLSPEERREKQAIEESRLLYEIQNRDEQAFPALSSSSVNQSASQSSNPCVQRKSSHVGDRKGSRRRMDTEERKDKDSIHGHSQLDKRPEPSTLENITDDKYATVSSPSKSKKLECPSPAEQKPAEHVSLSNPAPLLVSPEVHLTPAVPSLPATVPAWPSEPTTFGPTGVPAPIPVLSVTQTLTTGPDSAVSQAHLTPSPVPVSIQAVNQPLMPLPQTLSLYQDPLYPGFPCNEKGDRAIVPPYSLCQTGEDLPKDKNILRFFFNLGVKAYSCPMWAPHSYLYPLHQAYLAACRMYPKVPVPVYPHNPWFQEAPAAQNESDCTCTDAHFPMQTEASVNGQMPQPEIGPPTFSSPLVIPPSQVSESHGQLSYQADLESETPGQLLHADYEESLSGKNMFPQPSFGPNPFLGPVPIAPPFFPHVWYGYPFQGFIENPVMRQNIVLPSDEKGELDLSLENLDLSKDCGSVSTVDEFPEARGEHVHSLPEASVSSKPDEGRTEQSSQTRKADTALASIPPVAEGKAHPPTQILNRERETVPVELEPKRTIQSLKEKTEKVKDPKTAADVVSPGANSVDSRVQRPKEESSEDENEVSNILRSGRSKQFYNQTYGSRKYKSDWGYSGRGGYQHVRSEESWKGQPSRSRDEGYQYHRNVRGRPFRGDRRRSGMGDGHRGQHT
# Summary of the method: as §1
# OTUD5 = target: T5, OTUD5 (UniProt Q96G74)
# T5 sequence (whole entry): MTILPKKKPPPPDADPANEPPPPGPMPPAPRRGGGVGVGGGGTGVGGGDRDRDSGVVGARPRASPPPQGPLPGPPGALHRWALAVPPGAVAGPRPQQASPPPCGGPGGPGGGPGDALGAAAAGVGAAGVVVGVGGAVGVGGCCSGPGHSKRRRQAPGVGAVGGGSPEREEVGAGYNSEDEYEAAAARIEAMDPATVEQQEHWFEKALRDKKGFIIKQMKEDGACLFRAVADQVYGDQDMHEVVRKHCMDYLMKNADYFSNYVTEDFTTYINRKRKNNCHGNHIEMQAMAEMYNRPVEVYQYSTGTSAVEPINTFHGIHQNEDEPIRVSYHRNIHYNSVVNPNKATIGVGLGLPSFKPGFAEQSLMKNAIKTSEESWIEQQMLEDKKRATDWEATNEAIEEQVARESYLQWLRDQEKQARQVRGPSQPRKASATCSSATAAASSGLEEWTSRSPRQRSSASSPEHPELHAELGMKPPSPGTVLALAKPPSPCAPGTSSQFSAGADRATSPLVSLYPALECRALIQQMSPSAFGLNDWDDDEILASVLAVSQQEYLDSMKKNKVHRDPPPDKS
# Summary of the method: as §1
structure (smiles),measurement,setting,value
CC(=O)Nc1ccc(NC(=O)CCl)cc1,log2 ratio of Biotin-Ahx-Ub-VS probe labelling,ALG13,0.0593
same,log2 ratio of Biotin-Ahx-Ub-VS probe labelling,ATXN3,-0.656
same,log2 ratio of Biotin-Ahx-Ub-VS probe labelling,BAP1,-3.42 (active)
same,log2 ratio of Biotin-Ahx-Ub-VS probe labelling,EIF3F,-0.081
same,log2 ratio of Biotin-Ahx-Ub-VS probe labelling,EIF3H,-0.182
same,log2 ratio of Biotin-Ahx-Ub-VS probe labelling,FAM105A,-0.285
same,log2 ratio of Biotin-Ahx-Ub-VS probe labelling,OTUB1,-0.24
same,log2 ratio of Biotin-Ahx-Ub-VS probe labelling,OTUD4,-0.296
same,log2 ratio of Biotin-Ahx-Ub-VS probe labelling,OTUD5,-0.406
